Source: PubChem BioAssay (Tox21)
Values joined by “and” are separate entries in the source; they are usually repeats but may differ in a detail not shown here. Equal values may be shown once. Inconclusive results are not listed. Entries that show only a call come without a potency. Some structures have more than one record in an assay (separate samples or runs), and their calls can disagree. Active and inactive are the calls of the source. Unless noted, calls come from the whole dose curve; as a rule, active = well fitted curve in the direction sought with a large enough effect in the repeat runs; inconclusive = weak or mixed curves; inactive = no such curve, though single readings can be large; an effect the other way counts as inactive or inconclusive.

How the values were obtained:
[1] = qHTS assay to identify small molecule antagonists of the androgen receptor (AR) signaling pathway using the MDA cell line in the presence of 0.5 nM R1881 - cell viability counter screen (AID 1259242); note: nearly all actives have a fitted effect of over 45% in size; note: potency is the fitted concentration of half-maximal effect
In short: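 MDA-kb2 cells (human breast carcinoma, stably carrying MMTV-luciferase reporter) were exposed to compounds with 0.5 nM R1881 (final) for 16 hr at 37C, 0% CO2; viability then read as live-cell protease fluorescence (CellTiter-Fluor, 30 min) in the same wells.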

[2] = molecular target: Estrogen receptor (Homo sapiens) (UniProt P03372); assay: qHTS assay to identify small molecule antagonists of the estrogen receptor alpha (ER-alpha) signaling pathway using the BG1 cell line in the presence of 0.1 nM 17-beta-estradiol (AID 1259244); note: nearly all actives have a fitted effect of over 50% in size; note: potency is the fitted concentration of half-maximal effect
Sequence of Estrogen receptor (Homo sapiens) (P03372 whole entry, looked up): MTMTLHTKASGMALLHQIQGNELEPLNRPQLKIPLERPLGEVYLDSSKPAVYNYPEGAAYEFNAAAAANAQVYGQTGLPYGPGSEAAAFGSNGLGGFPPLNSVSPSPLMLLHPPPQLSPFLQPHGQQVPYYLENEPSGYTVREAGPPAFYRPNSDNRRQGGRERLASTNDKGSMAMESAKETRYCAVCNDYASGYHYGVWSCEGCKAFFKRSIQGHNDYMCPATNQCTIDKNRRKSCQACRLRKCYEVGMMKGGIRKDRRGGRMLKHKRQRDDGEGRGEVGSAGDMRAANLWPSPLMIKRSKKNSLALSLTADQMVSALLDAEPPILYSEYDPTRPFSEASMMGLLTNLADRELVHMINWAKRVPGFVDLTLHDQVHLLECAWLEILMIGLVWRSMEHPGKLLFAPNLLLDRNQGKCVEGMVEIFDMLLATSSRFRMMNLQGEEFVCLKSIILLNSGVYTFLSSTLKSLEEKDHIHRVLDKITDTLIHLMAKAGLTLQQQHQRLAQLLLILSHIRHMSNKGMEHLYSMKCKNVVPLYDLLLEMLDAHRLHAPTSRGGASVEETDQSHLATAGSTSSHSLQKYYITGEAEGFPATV
In short: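 VM7Luc4E2 cells (endogenous full-length ER-alpha, stable 4xERE-luciferase) were grown 5 days in phenol red-free medium with charcoal-stripped FBS, then exposed 22 h at 37C to compounds plus 0.1 nM (final) 17beta-estradiol; ONE-Glo luminescence read-out.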

[3] = qHTS assay to identify small molecule phospholipidosis (PLD) inducers (AID 1259344; active = well fitted curve in the direction sought with a large enough effect; an effect the other way counts as inactive or inconclusive)
In short: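 Fluorescent phospholipid staining (LipidTOX Red) measured by automated microscopy in fixed HepG2 cells after 24 h treatment; nuclei counterstained with Hoechst 33342; amiodarone as reference inducer.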

[4] = qHTS assay to identify small molecule HDAC inhibitors (AID 1259364); note: top concentration of the series differs between compounds; nearly all actives have a fitted effect of over 45% in size
In short: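 Wild-type HCT-116 cells were plated overnight, exposed to compounds for 2 h at 37 °C, then given HDAC-Glo class I/II luminogenic reagent for 30 min at room temperature before luminescence was read.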

[5] = qHTS assay to identify small molecule HDAC inhibitors - cell viability counter screen (AID 1259365); note: series mostly up to about 92 µM; nearly all actives have a fitted effect of over 50% in size
In short: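 Counter screen in wild-type HCT-116 cells: compounds dissolved in DMSO are pin-transferred onto overnight-plated cells and left 2hr at 37C. ATP-based CellTiter-Glo luminescence then measures viable cells.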

[6] = qHTS assay to identify small molecule agonists of the sonic hedgehog signaling (Shh) pathway - cell viability counter screen (AID 1259366); note: nearly all actives have a fitted effect of over 50% in size; note: potency is the fitted concentration of half-maximal effect
In short: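 Cells are plated at 2,000 per well and left 4hr at 37C, 5% CO2 before compound addition. After 23hr of treatment, CellTiter-Fluor reagent is added for 1hr at 37C and fluorescence is measured.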

[7] = qHTS assay to identify small molecule antagonists of the sonic hedgehog signaling (Shh) pathway - cell viability counter screen (AID 1259367); note: nearly all actives have a fitted effect of over 55% in size
In short: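 Using CellTiter-Fluor, viability of Gli1-Luc reporter 3T3 cells is read by fluorescence in the wells used for the Shh luciferase assay. Treatment lasts 23 hr with conditioned medium, then reagent 1 hr at 37C.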

[8] = qHTS assay to identify small molecule agonists of the sonic hedgehog signaling (Shh) pathway (AID 1259368; calls by dose curve; note: series mostly up to about 92 µM; nearly all actives have a fitted effect of over 15% in size)
In short: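 NIH/3T3-derived 3T3Gli1-Luc cells carrying a stably integrated Gli1 response element–firefly luciferase reporter were plated, left 4 hr at 37 C, then given compounds in DMSO for 24 hr. Luminescence was read 30 min after adding luciferase reagent.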

[9] = qHTS assay to identify small molecule antagonists of the sonic hedgehog signaling (Shh) pathway (AID 1259369; calls by dose curve; note: nearly all actives have a fitted effect of over 45% in size; note: potency is the fitted concentration of half-maximal effect)
In short: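 NIH/3T3-derived 3T3Gli1-Luc cells with stably integrated Gli1-Luc reporter were preincubated 4hr at 37 C, then given compounds in DMSO plus Shh conditioned medium and incubated 24hr. Firefly luciferase luminescence read after 30min reagent at room temperature.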

[10] = molecular target: Estrogen receptor beta (Homo sapiens) (UniProt Q92731); assay: qHTS assay to identify small molecule agonists of the estrogen receptor beta (ER-beta) signaling pathway (AID 1259377; active = well fitted activation curve with a large enough effect in the signal ratio in the repeat runs, not every such curve was filed as active; the % refers to the signal ratio)
Sequence of Estrogen receptor beta (Homo sapiens) (Q92731 whole entry, looked up, the tested form may be a part): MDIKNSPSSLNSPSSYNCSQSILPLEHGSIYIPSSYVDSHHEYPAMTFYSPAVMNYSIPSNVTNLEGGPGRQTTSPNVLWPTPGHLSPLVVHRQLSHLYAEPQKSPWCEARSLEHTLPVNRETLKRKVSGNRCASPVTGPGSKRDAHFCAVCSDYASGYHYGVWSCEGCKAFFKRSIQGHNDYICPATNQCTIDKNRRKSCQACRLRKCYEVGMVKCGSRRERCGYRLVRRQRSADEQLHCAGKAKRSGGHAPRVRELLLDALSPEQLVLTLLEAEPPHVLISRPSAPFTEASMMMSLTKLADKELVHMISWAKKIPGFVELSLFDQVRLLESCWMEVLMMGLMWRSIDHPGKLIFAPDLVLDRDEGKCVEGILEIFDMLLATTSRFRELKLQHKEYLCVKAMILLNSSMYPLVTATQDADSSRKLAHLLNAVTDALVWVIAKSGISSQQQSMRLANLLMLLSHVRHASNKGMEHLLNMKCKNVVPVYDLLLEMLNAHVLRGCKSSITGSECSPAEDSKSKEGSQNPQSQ
In short: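 Agonist mode cell assay in GripTite HEK293T cells expressing an ER-beta fusion that drives beta-lactamase from an Upstream Activator Sequence; 16 hr compound exposure at 37C, then 2 h LiveBLAzer B/G FRET substrate at room temperature, fluorescence read-out.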

[11] = molecular target: Estrogen receptor beta (Homo sapiens) (UniProt Q92731); assay: qHTS assay to identify small molecule antagonists of the estrogen receptor beta (ER-beta) signaling pathway (AID 1259378; active = well fitted inhibition curve with a large enough effect in the signal ratio in the repeat runs, not every such curve was filed as active; the % refers to the signal ratio)
In short: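 Antagonist mode: compounds added to beta-lactamase reporter HEK293T ER-beta-UAS cells stimulated with E2 (1nM final), 16 hr at 37C. LiveBLAzer B/G FRET substrate, 2 hours room temperature, fluorescence read-out.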

[12] = qHTS assay to identify small molecule agonists of the androgen receptor (AR) signaling pathway in the presence of an antagonist - cell viability counter screen (AID 1259379); note: nearly all actives have a fitted effect of over 25% in size; note: potency is the fitted concentration of half-maximal effect; for activity change, negative = cytotoxicity: series mostly up to about 92 µM
In short: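 MDA-kb2 human breast carcinoma cells (stable MMTV-luciferase, AR/GR responsive) were seeded 3,000 cells/well, pre-incubated 5 hr at 37C without CO2, then given 3.0uM nilutamide and compounds at 15 concentrations for 16 hr. Viability was read by CellTiter-Fluor fluorescence.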

[13] = qHTS assay to identify small molecule agonists of the estrogen receptor beta (ER-beta) signaling pathway - cell viability counter screen (AID 1259380); note: nearly all actives have a fitted effect of over 30% in size; note: potency is the fitted concentration of half-maximal effect
In short: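 ER-beta-UAS-bla HEK293T cells in medium with 2% charcoal-stripped FBS were preincubated 6 hr at 37C, dosed with compound in DMSO for 16 hr, then after the bla read, CellTiter-Glo was added for 30 min at room temperature; luminescence recorded.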

[14] = qHTS assay to identify small molecule antagonists of the estrogen receptor beta (ER-beta) signaling pathway - cell viability counter screen (AID 1259382); note: nearly all actives have a fitted effect of over 55% in size; note: potency is the fitted concentration of half-maximal effect;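 for activity change, negative = cytotoxicity: HEK293T cells carrying ER-beta-UAS-bla reporter stimulated with estradiol; series mostly up to about 92 µM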
In short: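 ER-beta-UAS-bla HEK293T cells (2,000/well, 2% charcoal-stripped FBS) were pre-incubated 6 hr at 37C, then given compound plus 1nM final 17-beta-estradiol for 16 hr. Viability was read in the same wells by CellTiter-Glo luminescence after 30 min at room temperature.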

[15] = molecular target: Estrogen receptor (Homo sapiens) (UniProt P03372); assay: qHTS assay to identify small molecule agonists of the estrogen receptor alpha (ER-alpha) signaling pathway in the presence of an antagonist (AID 1259383; calls by dose curve; note: top concentration of the series differs between compounds; nearly all actives have a fitted effect of over 15% in size)
In short: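 VM7Luc4E2 cells (endogenous full-length ER-alpha, 4×ERE-luciferase) were precultured 5 days in phenol red-free medium with 10% charcoal-stripped FBS, given 10.0nM ICI-182,780 (final), then treated with compounds at 15 concentrations for 22hr at 37C; luminescence read with ONE-Glo.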

[16] = qHTS assay to identify small molecule agonists or antagonists of the thyroid stimulating hormone receptor (TSHR) signaling pathway - wild type cell line counter screen (AID 1259384; calls by dose curve)
In short: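 Counter screen in untransfected Hek293: compounds (15-point titration, triplicate) plus phosphodiesterase inhibitor Ro20-1724 added after 18 h plating; 30 min RT. Intracellular cAMP via competitive d2/cryptate immunoassay, 1 h incubation.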

[17] = molecular target: Thyrotropin receptor (Homo sapiens) (UniProt P16473); assay: qHTS assay to identify small molecule antagonists of the thyroid stimulating hormone receptor (TSHR) signaling pathway (AID 1259385; calls by dose curve; note: nearly all actives have a fitted effect of over 20% in size)
Sequence of Thyrotropin receptor (Homo sapiens) (P16473 whole entry, looked up): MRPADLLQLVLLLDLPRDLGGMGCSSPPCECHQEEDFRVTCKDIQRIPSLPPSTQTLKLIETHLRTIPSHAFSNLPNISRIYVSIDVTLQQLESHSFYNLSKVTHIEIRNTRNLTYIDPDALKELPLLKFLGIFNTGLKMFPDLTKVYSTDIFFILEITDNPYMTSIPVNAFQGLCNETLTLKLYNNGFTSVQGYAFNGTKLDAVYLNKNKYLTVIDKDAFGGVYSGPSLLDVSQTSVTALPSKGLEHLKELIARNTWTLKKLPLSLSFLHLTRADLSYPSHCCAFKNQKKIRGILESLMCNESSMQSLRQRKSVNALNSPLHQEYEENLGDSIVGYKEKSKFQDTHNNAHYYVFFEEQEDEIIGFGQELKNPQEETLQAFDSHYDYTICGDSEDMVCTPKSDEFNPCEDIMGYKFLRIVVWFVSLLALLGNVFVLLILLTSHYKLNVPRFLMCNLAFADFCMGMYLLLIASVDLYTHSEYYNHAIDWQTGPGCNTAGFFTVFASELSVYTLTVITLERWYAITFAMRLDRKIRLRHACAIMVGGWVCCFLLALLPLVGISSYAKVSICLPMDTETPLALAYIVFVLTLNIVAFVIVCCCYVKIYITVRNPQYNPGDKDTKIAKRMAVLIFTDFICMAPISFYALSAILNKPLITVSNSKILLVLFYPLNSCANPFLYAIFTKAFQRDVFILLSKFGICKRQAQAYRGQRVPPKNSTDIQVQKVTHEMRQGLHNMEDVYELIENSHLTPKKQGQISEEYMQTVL
In short: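 Antagonist mode: compound-treated TSHR-expressing HEK293 cells were stimulated with 1.5 ng/mL TSH (final) in presence of Ro20-1724 for 30 min at RT. HTRF cAMP detection after 1 h; each compound tested at 15 concentrations, triplicate.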

[18] = qHTS assay to identify small molecule antagonists of the estrogen receptor alpha (ER-alpha) signaling pathway using the BG1 cell line in the presence of 0.1 nM 17-beta-estradiol - cell viability counter screen (AID 1259241); note: nearly all actives have a fitted effect of over 40% in size
In short: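 Cells were plated and left 24 hr, compounds in DMSO were pinned in, 17beta-estradiol was added to 0.1 nM final, and after 22 hr CellTiter-Fluor reagent was added for 30 min before fluorescence was read.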

**Q.** What does the source list for `O=C(O)[C@H](O)[C@@H](O)[C@H](O[C@@H]1O[C@H](CO)[C@H](O)[C@H](O)[C@H]1O)[C@H](O)CO`?
**A.** Potency [1]: inactive; Potency [2]: inactive; Potency [3]: inactive; Potency [4]: inactive; Potency [5]: inactive; Potency [6]: inactive; Potency [7]: inactive; Potency [8]: inactive; Potency [9]: inactive; Potency [10]: inactive; Potency [11]: inactive; Potency [12]: inactive; Potency [13]: inactive; Potency [14]: inactive; Potency [15]: inactive; outcome [16]: inactive; Potency [17]: inactive

**Q.** Which Potency [18] does the source give for `S=C([S-])NCCNC(=S)[S-].S=C([S-])NCCNC(=S)[S-].[Mn+2].[Zn+2]` here?
**A.** Its Potency is “inactive”.

**Q.** And the Potency [1]?
**A.** The Potency was “inactive”.

**Q.** What about the Potency [5] of the same molecule?
**A.** Its Potency is “inactive”.

**Q.** What about the Potency [7] of the same molecule?
**A.** Its Potency is “inactive”.

**Q.** And the Potency [8]?
**A.** Its Potency is “inactive”.

**Q.** What about the Potency [14] of the same molecule?
**A.** Its Potency is “inactive”.

**Q.** What about the outcome [16] of the same molecule?
**A.** The outcome was “inactive”.

**Q.** And the Potency [17]?
**A.** Its Potency is “inactive”.

**Q.** Which activity change, negative = cytotoxicity [18] does the source give for `COc1cc2nc(N3CCN(C(=O)c4ccco4)CC3)nc(N)c2cc1OC` here?
**A.** Its activity change, negative = cytotoxicity is 2.36% [at 19 µM] (inactive).

**Q.** And the activity change, negative = inhibition [2]?
**A.** The activity change, negative = inhibition was -15.5% [at 19 µM] (inactive).

**Q.** And the Potency [3]?
**A.** Its Potency is “inactive”.

**Q.** What about the activity change, negative = cytotoxicity [5] of the same molecule?
**A.** Its activity change, negative = cytotoxicity is -0.972% [at 19 µM] (inactive).

**Q.** And the activity change [8]?
**A.** The activity change was -4.98% [at 18.9 µM, stronger effect = higher value] (inactive).

**Q.** And the activity, negative = inhibition [11]?
**A.** Its activity, negative = inhibition is 1.22% [at 19 µM] (inactive).

**Q.** What about the activity change, negative = cytotoxicity [14] of the same molecule?
**A.** Its activity change, negative = cytotoxicity is -13.3% [at 19 µM] (inactive).

**Q.** What about the activation [15] of the same molecule?
**A.** The activation was 0.868% [at 19 µM] (inactive).

**Q.** What about the cAMP activity change [16] of the same molecule?
**A.** The cAMP activity change was -1.07% [at 18.9 µM] (inactive).

**Q.** And the activity change, negative = inhibition [17]?
**A.** Its activity change, negative = inhibition is -8.31% [at 19 µM] (inactive).

**Q.** Which results are given for `CCCCCCCCCCCCCC[N+](C)(C)C`?
**A.** Potency [1]: 23.5 µM (active); Potency [2]: 2.96 µM (active) and 3.85 µM (active) and 26.6 µM (active); Potency [3]: inactive; Potency [4]: inactive; Potency [5]: inactive; Potency [6]: 21 µM (active) and 27.3 µM (active) and inactive; Potency [7]: inactive; Potency [8]: inactive; Potency [9]: 27.3 µM (active) and 531 nM (active); Potency [12]: 33.2 µM (active) and 24.3 µM (active) and 10.6 µM (active); Potency [13]: 26.4 µM (active) and 27.3 µM (active); Potency [14]: 26.4 µM (active) and 30.6 µM (active) and 33.5 µM (active); Potency [15]: inactive
